Assay results: PubChem BioAssay (NCI)
“And” between values parts separate entries of the source, which are not always exact repeats. Identical values can stand only once. This is part of a sample that, as a whole, favours compounds with a hit. Of some 83,000 tested, about 20% had one in any assay.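 Values shown are percent growth following 48 h exposure of cells in 96-well plates to a single concentration of compound; below 10 was considered active.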 The source made the active and inactive calls.

Legend:
Assay in all cases: NCI-60 one-dose screen, 48 h (100 = growth as untreated, 0 = no growth, -100 = all killed)
Conditions in all cases: 10 µM unless noted
SK-MEL-2 melanoma = tested on: SK-MEL-2 melanoma
EKVX NSCLC = tested on: EKVX NSCLC
SN12C renal = tested on: SN12C renal
UO-31 renal = tested on: UO-31 renal
TK-10 renal = tested on: TK-10 renal
ACHN renal = tested on: ACHN renal
CAKI-1 renal = tested on: CAKI-1 renal
A498 renal = tested on: A498 renal
MOLT-4 leukemia = tested on: MOLT-4 leukemia
SR leukemia = tested on: SR leukemia
RPMI-8226 leukemia = tested on: RPMI-8226 leukemia
OVCAR-8 ovarian = tested on: OVCAR-8 ovarian
OVCAR-5 ovarian = tested on: OVCAR-5 ovarian
OVCAR-4 ovarian = tested on: OVCAR-4 ovarian
SK-OV-3 ovarian = tested on: SK-OV-3 ovarian
IGROV1 ovarian = tested on: IGROV1 ovarian
OVCAR-3 ovarian = tested on: OVCAR-3 ovarian
HS 578T breast = tested on: HS 578T breast
NCI/ADR-RES ovarian = tested on: NCI/ADR-RES ovarian
CCRF-CEM leukemia = tested on: CCRF-CEM leukemia

COc1ccc2ccccc2c1/C=N/N1CCCCC1
growth (SK-MEL-2 melanoma): 102% (inactive)
growth (EKVX NSCLC): 93.6% (inactive)
growth (SN12C renal): 96.9% (inactive)
growth (UO-31 renal): 88.9% (inactive)
growth (TK-10 renal): 105% (inactive)
growth (ACHN renal): 99% (inactive)
growth (CAKI-1 renal): 85.7% (inactive)
growth (A498 renal): 89% (inactive)
growth (MOLT-4 leukemia): 88.3% (inactive)
growth (SR leukemia): 108% (inactive)
growth (RPMI-8226 leukemia): 91.3% (inactive)
growth (OVCAR-8 ovarian): 95.4% (inactive)
growth (OVCAR-5 ovarian): 98.7% (inactive)
growth (OVCAR-4 ovarian): 99.5% (inactive)
growth (SK-OV-3 ovarian): 111% (inactive)
growth (IGROV1 ovarian): 116% (inactive)
growth (OVCAR-3 ovarian): 103% (inactive)
growth (HS 578T breast): 98.5% (inactive)
growth (NCI/ADR-RES ovarian): 90.9% (inactive)

S=C(S)N1CCCC1
growth (SK-MEL-2 melanoma): 98% (inactive) and 99.7% (inactive)
growth (EKVX NSCLC): 114% (inactive) and 99% (inactive)
growth (SN12C renal): 96.4% (inactive) and 109% (inactive)
growth (UO-31 renal): 88.3% (inactive) and 76.4% (inactive)
growth (TK-10 renal): 96.5% (inactive) and 96.3% (inactive)
growth (ACHN renal): 125% (inactive) and 110% (inactive)
growth (CAKI-1 renal): 124% (inactive)
growth (CCRF-CEM leukemia): 65.5% (inactive) and 70.7% (inactive)
growth (MOLT-4 leukemia): 98.7% (inactive) and 107% (inactive)
growth (SR leukemia): 65.2% (inactive) and 83.6% (inactive)
growth (RPMI-8226 leukemia): 93% (inactive) and 91.3% (inactive)
growth (OVCAR-8 ovarian): 106% (inactive) and 94.1% (inactive)
growth (OVCAR-5 ovarian): 112% (inactive) and 113% (inactive)
growth (OVCAR-4 ovarian): 117% (inactive) and 96.8% (inactive)
growth (SK-OV-3 ovarian): 116% (inactive) and 112% (inactive)
growth (IGROV1 ovarian): 58.9% (inactive) and 56.5% (inactive)
growth (OVCAR-3 ovarian): 69.5% (inactive) and 100% (inactive)
growth (HS 578T breast): 106% (inactive)
growth (NCI/ADR-RES ovarian): 107% (inactive) and 99.1% (inactive)

CCOC(=O)Nc1nc2ccccc2[nH]1
growth (SK-MEL-2 melanoma): 110% (inactive) and 51% (inactive)
growth (EKVX NSCLC): 95.6% (inactive) and 68.4% (inactive)
growth (SN12C renal): 95.1% (inactive) and 34.9% (inactive)
growth (UO-31 renal): 94.5% (inactive) and 51.5% (inactive)
growth (TK-10 renal): 111% (inactive) and 64.6% (inactive)
growth (ACHN renal): 103% (inactive) and 52.6% (inactive)
growth (CAKI-1 renal): 93.6% (inactive) and 40.7% (inactive)
growth (CCRF-CEM leukemia): 98.9% (inactive) and 27.8% (inactive)
growth (MOLT-4 leukemia): 120% (inactive) and 16.7% (inactive)
growth (SR leukemia): 98.9% (inactive)
growth (RPMI-8226 leukemia): 97.3% (inactive) and -1.09% (active)
growth (OVCAR-8 ovarian): 97.7% (inactive) and 50.6% (inactive)
growth (OVCAR-5 ovarian): 109% (inactive) and 58.4% (inactive)
growth (OVCAR-4 ovarian): 111% (inactive) and 83% (inactive)
growth (SK-OV-3 ovarian): 103% (inactive) and 31.1% (inactive)
growth (IGROV1 ovarian): 114% (inactive) and 39.3% (inactive)
growth (OVCAR-3 ovarian): 122% (inactive) and 1.16% (active)
growth (NCI/ADR-RES ovarian): 104% (inactive) and 3.49% (active)

CN(C)c1ccc(C(Cc2ccc3ccccc3n2)Cc2ccc3ccccc3n2)cc1
growth (SK-MEL-2 melanoma): 70% (inactive) and 88.5% (inactive)
growth (EKVX NSCLC): 49.2% (inactive) and 72.9% (inactive)
growth (SN12C renal): 48.7% (inactive) and 81.6% (inactive)
growth (UO-31 renal): 2.9% (active) and 56.3% (inactive)
growth (TK-10 renal): 74.1% (inactive) and 121% (inactive)
growth (ACHN renal): 50.5% (inactive) and 89.6% (inactive)
growth (CAKI-1 renal): 26.1% (inactive) and 74.9% (inactive)
growth (CCRF-CEM leukemia): 41.7% (inactive) and 67.4% (inactive)
growth (MOLT-4 leukemia): 11.4% (inactive) and 74.6% (inactive)
growth (SR leukemia): 39.5% (inactive) and 71% (inactive)
growth (RPMI-8226 leukemia): 25.4% (inactive) and 51.4% (inactive)
growth (OVCAR-8 ovarian): 46.5% (inactive) and 91.9% (inactive)
growth (OVCAR-5 ovarian): 58.7% (inactive) and 88.9% (inactive)
growth (OVCAR-4 ovarian): 45.5% (inactive) and 79.8% (inactive)
growth (SK-OV-3 ovarian): 77.5% (inactive) and 99.6% (inactive)
growth (IGROV1 ovarian): 36% (inactive) and 90.3% (inactive)
growth (OVCAR-3 ovarian): 55.2% (inactive) and 79.8% (inactive)
growth (NCI/ADR-RES ovarian): 37.5% (inactive) and 76.3% (inactive)
